# Measured values from PubChem BioAssay (Tox21).
# The source made the active and inactive calls. Calls come from the whole dose curve; as a rule, active = well fitted activation curve with a large enough effect in the repeat runs; inconclusive = weak or mixed curves; inactive = flat fitted curve, though single readings scatter.
# Target: KiSS-1 receptor (Homo sapiens) (UniProt Q969F8)
# Test: Human kisspeptin (KISS1R) small molecule agonists, calcium flux assay in KISS1R-HEK293 cells (AID 1920064)
# Conditions: KISS1R-HEK293, calcium flux fluorescence, agonist; series mostly up to 76.8 µM; activation: at the top concentration
# From the text: National Center for Advancing Translational Sciences [NCATS]
# Division of Preclinical Innovation [DPI]
# U.S. Environmental Protection Agency [EPA]
# National Institutes of Environmental Health Sciences [NIEHS]
# National Toxicology Program [NTP]
# U.S. Food and Drug Administration [FDA]
# Kisspeptin and its receptor KISS1R play key roles in mammalian reproduction due to their involvement in the onset of puberty and control of the hypothalamic-pituitary-gonadal axis such as regulates GnRH release from the hypothalamus. The kisspeptin/KISS1R system also plays a direct role in peripheral organs (including the ovary, testis, uterus, and placenta) and is implicated in reproductive diseases such as miscarriage and polycystic ovary syndrome (PCOS). Abnormal KISS1R activity is associated with abnormal puberty, infertility, endometriosis, and hormone-dependent tumors. The KISS1 receptor (KISS1R, also called GPR54), a G-protein-coupled receptor (GPCR), acts (through phospholipase C) to increase intracellular inositol trisphosphate and then release intracellular calcium stores. Cell-based KISS1R-HEK293 assay is using HEK293 cells that have been genetically engineered to express the human KISS1R, which activity can be measured by calcium signaling. A compound/drug can activate (agonist) KISS1R that can be monitored by levels of intracellular calcium.
# KISS1R-HEK293 cells developed by Codex Corp contain human KISS1R gene, which was stably integrated into HEK 293 cells. The compound activation can be detected by fluorescence intensity via calcium flux assay. This cell line has been used to screen the Tox21 10K compound library to identify agonists of KISS1R.
# KISS1R-Hek293 cells were dispensed at 1500 cells/4uL/well in 1536-well black wall/clear bottom plates using a multidrop dispenser. After the assay plates were incubated at a 37 C/5% CO2 incubator for 18 hours, 4 microL of Calcium Dye Solution was added to each well. The plates were incubated at 37 C for 1 hour. And then 23 nL of compounds dissolved in DMSO, positive controls, or DMSO only was transferred to the assay plate by a pin tool station. The fluorescence intensity in the plates was measured using FDSS 7000EX kinetic plate reader with a filter set of Ex/Em=480/540 for 3 min at 1 sec intervals. Each test compound was measured at 15 concentrations and in triplicates.
# % is set by controls: 0 for no effect and ±100 for the full control effect.
# Sequence of KiSS-1 receptor (Homo sapiens) (Q969F8 whole entry, looked up): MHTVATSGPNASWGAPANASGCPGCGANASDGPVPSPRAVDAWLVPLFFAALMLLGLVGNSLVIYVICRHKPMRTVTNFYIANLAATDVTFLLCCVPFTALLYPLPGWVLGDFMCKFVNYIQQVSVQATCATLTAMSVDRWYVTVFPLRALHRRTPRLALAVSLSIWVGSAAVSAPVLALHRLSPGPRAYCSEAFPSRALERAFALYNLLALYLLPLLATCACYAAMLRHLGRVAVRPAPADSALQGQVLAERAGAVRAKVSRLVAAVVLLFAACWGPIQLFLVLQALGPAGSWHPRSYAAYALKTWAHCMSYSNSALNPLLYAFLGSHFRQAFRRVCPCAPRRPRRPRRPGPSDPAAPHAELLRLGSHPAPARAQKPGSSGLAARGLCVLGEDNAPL
Structure (SMILES),activation,Potency
O=C1OCCO1,0.331% (inactive),
COC(=O)/C=C(/C)N,-0.319% [at 35.3 µM] (inactive),
CCn1c2ccccc2c2ccccc21,-2.38% (inactive),
CC(Cl)COP(=O)(OCC(C)Cl)OCC(C)Cl (stereo not given),7.55% (inactive),
OCCOCCOCCOCCOCCO,,inactive
Cc1ccccc1OCC(O)CO (stereo not given),0.0486% [at 35.3 µM] (inactive),
CC(C)C(=O)O,-0.654% (inactive),
Cc1cccc(C)c1NC(=O)CC12CCCN1CCC2,2.08% [at 35.3 µM] (inactive),
O=C1CCC(=O)O1,-1.71% (inactive),
CC(=O)[O][Al][O]C(C)=O,3.07% (inactive),
CCN(CC)C(=O)C1CN2CCc3cc(OC)c(OC)cc3C2CC1OC(C)=O (stereo not given),-0.209% [at 35.3 µM] (inactive),
NC(=O)c1ccc(N)cc1,1.71% (inactive),
NC[C@H](O)c1ccc(O)c(O)c1,5.87% [at 35.3 µM] (inactive),
Cc1cc(C)cc(O)c1,,inactive
CCC(COC(=O)CCS)(COC(=O)CCS)COC(=O)CCS,-0.933% (inactive),
O=Cc1ccc(Cl)c(Cl)c1,3.16% (inactive),
CCCCCCOC(=O)c1ccccc1O,2.85% (inactive),
C=CC(=O)NCOCCCC,,inactive
OCCCCl,-5.75% (inactive),
Oc1c(Cl)ccc(Cl)c1Cl,,inactive

Structure (SMILES),activation,Potency
O=[N+]([O-])c1ccccc1Nc1ccccc1,-2.14% (inactive),
CCOC(C)(C)C,-2.23% (inactive),
O=S1(=O)OC(c2ccc(O)cc2)(c2ccc(O)cc2)c2ccccc21,,inactive
C=CC(=O)NCOCC(C)C,-3.48% (inactive),
CC(C)(C)c1cc(Cc2cc(C(C)(C)C)c(O)c(C(C)(C)C)c2)cc(C(C)(C)C)c1O,,inactive
c1ccc2c(c1)Oc1ccccc1S2,,inactive
COC(=O)Cc1cccc2ccccc12,-0.922% (inactive),
C=CCOCC(CO)(COCC=C)COCC=C,-0.148% [at 35.3 µM] (inactive),
CCCCCCC1(C)CCC(=O)O1 (stereo not given),-0.503% (inactive),
COc1ccc(C(=O)CC(=O)c2ccc(C(C)(C)C)cc2)cc1,,inactive
CCCCOC(=O)CCS,5.27% (inactive),
Nc1nc(=O)n([C@@H]2O[C@H](CO)[C@@H](O)[C@@H]2F)cc1I,-0.704% [at 35.3 µM] (inactive),
NNC(=O)c1cccc(C(=O)NN)c1,-1.7% (inactive),
CC(C)(N=C=O)c1cccc(C(C)(C)N=C=O)c1,,inactive
NCCCN1CCN(CCCN)CC1,-2.43% (inactive),
CCn1cc(C(=O)O)c(=O)c2cc3c(cc21)OCO3,,inactive
c1cnccn1,2.16% (inactive),
CC(C)(C)NCC(O)c1ccc(O)c(CO)c1 (stereo not given),,inactive
C=C(C)C(=O)OCCOCCOCCOC(=O)C(=C)C,,inactive
CC(C)(C)OCC1CO1 (stereo not given),1.79% (inactive),
